# Bioassay records as filed in PubChem BioAssay.
# D2 PAM-1: human D2 receptor positive allosteric modulation; DiscoveRx D2 beta-arrestin cells, luminescence, 90 min; 100% = 57 uM dopamine signal; potentiation, % (test concentration not listed); AID 624464; 0.23% of 360,000 active; P14416; in the data active = potentiation above about 50%; inconclusive = mostly about 30% to 49%
# Target sequence (P14416 whole entry, looked up): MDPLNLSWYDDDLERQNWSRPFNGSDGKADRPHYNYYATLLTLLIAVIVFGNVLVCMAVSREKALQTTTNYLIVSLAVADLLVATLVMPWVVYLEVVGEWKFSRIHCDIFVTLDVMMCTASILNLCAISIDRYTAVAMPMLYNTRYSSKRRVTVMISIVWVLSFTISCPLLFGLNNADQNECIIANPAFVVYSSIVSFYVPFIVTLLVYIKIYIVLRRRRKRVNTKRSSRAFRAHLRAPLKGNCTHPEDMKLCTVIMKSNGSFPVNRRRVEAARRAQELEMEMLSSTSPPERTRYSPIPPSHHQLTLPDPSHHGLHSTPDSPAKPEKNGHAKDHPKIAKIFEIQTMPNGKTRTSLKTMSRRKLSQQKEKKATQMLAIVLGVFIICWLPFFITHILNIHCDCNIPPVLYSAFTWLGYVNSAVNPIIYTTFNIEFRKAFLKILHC
#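 PathHunter beta-arrestin assay in DiscoveRx D2 cells. Compounds were added with an EC20 of dopamine (50 nM final) for 90 min at 37 deg C. Luminescence was read 1 h after detection reagent, with 57 uM dopamine as the EC100 control.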
# D2 ag-1: agonists of human D2 dopamine receptor (beta-arrestin); P14416; DiscoveRx PathHunter D2 beta-arrestin, luminescence, 90 min; 100% = 57 uM dopamine signal; activation, % (test concentration not listed); 0.084% of 360,000 active; in the data active = activation above about 40%; inconclusive = between about 15% and that limit
#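 Agonist mode: compounds alone added to overnight-plated D2 PathHunter cells for 90 min at 37 C, with 57 uM final dopamine (EC100) defining full response. Beta-arrestin recruitment detected by chemiluminescent reagent, read after 1 h at ambient temperature.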
# D2 ag-2: activates the human D2 dopamine receptor | activation, % at 2 µM | HEK293 T-REx D2 cells, calcium flux agonist mode | 0.53% of 340,000 active | AID 485358 | P14416;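 active = activation over 3 SD above normal in the single-dose calcium agonist read, cut at about 30% in these data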
#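 Tetracycline-induced HEK293 Trex cells with D2 receptor force-coupled to calcium signaling, plated overnight at 30 C and loaded with no-wash calcium dye. Calcium flux read kinetically for 180 s after compound addition; responses flag agonists.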
# D2 PAM-2: D2 dopamine receptor (human) potentiation; P14416; HEK293 T-REx D2, calcium flux, EC20 dopamine potentiation; 0.34% of 340,000 active; potentiation, % at 10 µM;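 active = potentiation over 3 SD above the plate norm, cut at about 30% in these data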
#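 Calcium flux readout, no-wash dye, 1 read/s. Inducible HEK293 Trex D2 line, overnight 30 C. Compound alone 180 s (agonist flags), then EC20 dopamine, another 180 s to score potentiation.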
# D2 antagonist: D2 dopamine receptor (human) antagonism. inhibition, % at 10 µM. AID 485344. HEK293 TREx D2 cells, calcium flux, dopamine EC80. 2% of 340,000 active; in the data active = inhibition above about 30%; inactive = below that, where a call was filed
#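 Calcium flux kinetic readout in an inducible HEK293 TREx D2 line plated overnight at 30 C. After 180 s compound exposure, an EC80 dopamine challenge follows with another 180 s kinetic read to detect antagonism.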
# Numbers stand for hits; – = inactive; ? = inconclusive; · = no result shown. Sampled rows, rich in hits. Any-hit rate of the full collection: about 2.4%.
SMILES,D2 PAM-1,D2 ag-1,D2 ag-2,D2 PAM-2,D2 antagonist
COc1ccc(Cc2nnc(NC(=O)c3c(-c4ccccc4)noc3C)s2)cc1,–,–,–,34.2,–
COCc1ccc(C(=O)N2CCCC(N3CCN(c4ccc(F)cc4)CC3)C2)o1 (stereo unspecified),–,–,–,–,–
Cc1cc(Br)ccc1NC(=O)CNC(=O)CNc1cccc([N+](=O)[O-])c1,–,–,–,–,31
Cc1occc1C(=O)NNC(=O)c1ccccc1C(=O)O,–,–,–,–,31
CN(Cc1ccccc1)C(=O)c1cc2c(s1)-c1ccc(Cl)cc1SC2,·,·,–,–,·
CC(C)c1cccc(C(C)C)c1OC(=O)[C@H]1OC(C(C)(C)C)=C[C@@H]1c1ccccc1,–,–,–,–,–
COc1ccc(OCc2cc(C(=O)N(C)CCC3CCOCC3)no2)c(Cl)c1,–,–,–,–,65
CCOC(=O)C1CCCN(C(=O)CNC(=O)c2nn(-c3ccc(OC)c(Cl)c3)c(=O)c3ccccc23)C1 (stereo unspecified),–,–,–,–,–
COC(/C(=N/O)c1ccc(Cl)cc1)c1ccccc1 (stereo unspecified),–,–,–,–,–
OC(COCc1cccs1)CN1CCN(c2cccc(C(F)(F)F)c2)CC1 (stereo unspecified),–,–,–,–,50.4
COc1cccc2cc(C(=O)NCc3ccccc3)c(=N)oc12,–,–,–,–,–
COc1ccc(NC2=C(C(C)=O)C(c3ccc(OC)cc3)C(C(C)=O)C(C)(O)C2)cc1 (stereo unspecified),–,–,–,–,–
COc1cc(NC(=O)Cn2ccn(-c3cc(C)cc(C)c3)c(=O)c2=O)cc(OC)c1,·,·,–,–,·
Cc1ccc(C)c(CN2CCCNC2=O)c1,–,–,–,–,30.8
COc1ccc(CN2CCC(C(=O)c3ccc(F)cc3)CC2)cc1,–,–,–,–,78
c1ccc(CCn2nnnc2CN2CCCc3ccccc32)cc1,–,–,–,–,–
CN(C)S(=O)(=O)c1ccc(C(=O)NCCSc2c(-c3ccccc3)[nH]c3ccccc23)cc1,·,·,–,–,·
Cc1oc(-c2ccc(Cl)cc2)nc1CS(=O)CC(=O)NCCc1ccccc1 (stereo unspecified),·,·,–,–,·
COc1ccc(N2CCN(Cc3nc(N)nc(Nc4ccc(C)c(Cl)c4)n3)CC2)cc1,–,–,–,–,–
CN(C(=O)COC(=O)c1cc(F)c(F)cc1Cl)c1ccccc1,–,–,–,–,32
Cc1ccc(/C=N/n2cnc3sc(C)c(C)c3c2=O)o1,–,–,–,47,–
COc1ccc(/C=C/C(=O)Nc2ccccc2)cc1OC,–,–,–,–,30
Nc1nc(NC(=O)/C=C\C(=O)O)nn1-c1ccccc1,–,–,–,–,36
CCOC(=O)c1ccc(NC(=O)COc2ccccc2CNC2CCCC2)cc1,–,–,–,–,–
CCOC(=O)c1cc(-c2ccc(OC)cc2)nn1Cc1ccccc1,·,·,–,–,·
SMILES,D2 PAM-1,D2 ag-1,D2 ag-2,D2 PAM-2,D2 antagonist
Cc1onc(-c2c(Cl)cccc2Cl)c1C(=O)NCCCN1CCOCC1,–,–,–,–,43.5
CCNC(=O)C1(C)CCN(C(=O)c2ccc(C#N)cc2)C1 (stereo unspecified),–,–,·,·,·
COc1cc(C(=S)N2CCOCC2)ccc1OC(=O)c1ccc([N+](=O)[O-])cc1[N+](=O)[O-],61,59,–,–,–
O=C(COc1cccc2cccnc12)Nc1ccccc1N1CCOCC1,–,–,–,·,30.2
Cc1cccc(OCCOCCSc2ncccn2)c1,–,–,–,–,–
O=C1c2ccccc2C(=O)N1CCc1nc2ccccc2c(=O)n1Cc1ccco1,–,–,–,–,40
Cc1ccc(C)c(-n2c(-c3ccc(Br)cc3)csc2=NC(=O)c2ccccc2F)c1,–,–,–,–,–
CC(=O)c1ccc(OCC(=O)NC2CCCCCC2)cc1,–,–,–,31,–
COc1cc(C(=O)NC23CC4CC(CC(C4)C2)C3)cc(OC)c1OC,–,–,–,–,–
COc1ccccc1N1CCN(CCN(C(=O)C2CCCCC2)c2ccccn2)CC1,–,–,–,–,70.3
COCCN(C(=O)COC(=O)Cc1coc2cc3c(cc12)CCC3)c1c(N)n(Cc2ccccc2)c(=O)[nH]c1=O,–,–,–,–,–
CC1CCC(C(C)C)C(OC(=O)C[n+]2cc(-c3ccc(Cl)cc3)n3c2CCCCC3)C1 (stereo unspecified),–,–,–,–,33.1
O=C(Cc1ccccc1)N[C@@H](Cc1ccc(O)cc1)C(=O)O,·,·,–,–,36.0
Cc1ccc(S(=O)(=O)NCCCCCC(=O)Nc2cccc(C)c2)cc1,–,–,–,–,–
CCOC(=O)c1ccc(CN2C(=O)c3ccccc3S2(=O)=O)cc1,–,–,–,–,–
COC(=O)c1[nH]c2cccc(C)c2c1NC(=O)CN1CCN(c2ccccc2OC)CC1,–,–,39,–,54
O=C(O)/C=C/C(=O)NCCc1ccc(Cl)cc1,–,–,–,–,–
CN(C)CCCNc1oc(-c2ccc(Cl)cc2)nc1S(=O)(=O)c1ccccc1,–,–,·,·,·
CCCCn1c(N)c(N(CCOC)C(=O)c2ccco2)c(=O)[nH]c1=O,–,–,–,–,–
O=C(OCc1nc2ccccc2s1)c1ccc(Br)s1,–,–,–,–,31.9
CC(C)Cn1nc(C(=O)NCc2ccccc2CN2CCCC2)c2ccccc2c1=O,–,–,–,–,45
CCOc1ccc(NC(=O)c2ccc(NC(=O)N3CCSc4ncccc43)cc2)cc1,·,·,–,–,·
O=C(NC1CCCCC1)c1cccc2c(-c3ccc(F)c(F)c3)coc12,–,–,·,·,·
CCOc1cc(/C=C2\SC(=S)N(Nc3ccccc3)C2=O)ccc1O,–,–,–,–,35.1
Cc1ccc(CN2CC(C(=O)N(Cc3nnc(-c4ccccc4Cl)o3)C3CC3)CC2=O)cc1 (stereo unspecified),–,–,–,–,–
SMILES,D2 PAM-1,D2 ag-1,D2 ag-2,D2 PAM-2,D2 antagonist
COc1cccc(C(=O)O/N=C(\N)Cc2ccc(Cl)cc2)c1,125.2,?,–,–,–
COCCCNCCCOc1ccc(C)cc1Br,–,–,–,–,38
CCOc1ccc(C(C)=O)cc1CN1C(=O)c2ccccc2S1(=O)=O,–,–,–,–,34.0
Cc1ccc(S(=O)(=O)c2nnn3c2nc(NC2CCN(Cc4ccccc4)CC2)c2ccccc23)cc1C,–,–,–,37.3,–
CC1(C)CSC(C)(C)C(=O)N1,–,–,·,·,·
O=C(COc1ccc2ccccc2c1)NNC(=O)Cc1ccccc1,–,–,–,–,–
O=c1[nH]c(Nc2ccc3c(c2)OCCO3)nnc1Cc1ccccc1,–,–,–,–,48.6
